The nature of assay [1]: Nuclear factor erythroid 2-related factor 2/antioxidant responsive element (Nrf2/ARE) small molecule agonists: qHTS cell viability counter screen in human keratinocytes (AID 1919968; active = well fitted cell-killing curve with a large enough effect in the repeat runs; note: nearly all actives have a fitted effect of over 55% in size; note: potency is the fitted concentration of half-maximal effect). The gist of the method:
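Parallel cytotoxicity read: KeratinoSens HaCaT cells, compound treatment 23 h, viability by CellTiter-Fluor fluorescence 1 h post-reagent.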

A short description of assay [2]: Nuclear factor erythroid 2-related factor 2/antioxidant responsive element (Nrf2/ARE) small molecule agonists: luciferase reporter gene qHTS assay in human keratinocytes (AID 1919969). Note: nearly all actives have a fitted effect of over 35% in size. Note: potency is the fitted concentration of half-maximal effect. Background: Reporter assays use an easily measured gene product as a stand-in for the process of interest.
For assay [3], the target named is Gonadotropin-releasing hormone receptor (Homo sapiens) (UniProt P30968). The assay can be described thus: Human gonadotropin-releasing hormone receptor (GnRHR) small molecule agonists, calcium flux assay in GnRHR-HEK293 cells (AID 1920063). Note: nearly all actives have a fitted effect of over 35% in size. The gist of the method: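 Calcium flux, agonist mode, human GnRHR stably integrated in HEK293; dye 1 h at 37 C before compound; Ex/Em=480/540 kinetic read, 3 min; 15 concentrations, triplicate.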

Assay [4] can be described thus: G protein-coupled receptor (GPCR) small molecule agonists, calcium flux assay: HEK293 wild type cell line counter screen (AID 1920065). The gist of the method: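 Non-specific calcium responders were flagged by adding DMSO-dissolved compounds to dye-loaded cells and reading 480/540 nm fluorescence each second for 3 min; ATP served as positive control.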
Assay [5] can be described thus: p53 small molecule agonists, cell-based qHTS assay with human liver microsomes (AID 1963577).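 Note: p53 response element beta-lactamase reporter cells with liver microsomes plus NADPH.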 The gist of the method:
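With metabolic activation: human liver microsomes (0.5 mg/mL final) plus NADPH (0.5 mg/mL final) added alongside compounds to p53RE-bla cells; 16 h 37 C exposure; beta-lactamase read by LiveBLAzer fluorescence.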
(Quantitative high-throughput screening tests each substance at several concentrations.)

Assay [6] can be described thus: p53 small molecule agonists, cell-based qHTS assay with rat liver microsomes (AID 1963578). The gist of the method:
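Metabolic activation by rat liver microsomes and NADPH, each 0.5 mg/mL final, added right after compounds to p53RE-bla reporter cells (4,000/well, plated 5 h earlier). 16 h at 37 C, then LiveBLAzer substrate for 2 h at room temperature in the dark; fluorescence read-out.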

Assay [7] in a line: p53 small molecule agonists, cell-based qHTS assay with human liver microsomes: qHTS cell viability counter screen (AID 1963579). Note: nearly all actives have a fitted effect of over 45% in size. The gist of the method:
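Metabolic activation used human liver microsomes and NADPH, both 0.5 mg/mL final, over 16 hours at 37 C on p53RE-bla cells (4,000/well). Cytotoxicity measured by CellTiter-Glo luminescence, 30 min at room temperature.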

The nature of assay [8]: p53 small molecule agonists, cell-based qHTS assay with rat liver microsomes: qHTS cell viability counter screen (AID 1963580). Note: nearly all actives have a fitted effect of over 45% in size. The gist of the method: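 Cytotoxicity counter screen: intracellular ATP measured by CellTiter-Glo luminescence in the same wells as the beta-lactamase reporter read, on HCT-116 p53RE-bla cells exposed 16 h at 37 C to compounds with rat liver microsomes and NADPH, each 0.5 mg/mL final.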

Assay [9] is described as follows: p53 small molecule agonists, cell-based qHTS assay: qHTS cell viability counter screen (AID 1963581). Note: nearly all actives have a fitted effect of over 45% in size. The gist of the method:
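Multiplexed with the reporter read, a CellTiter-Glo step (30 min, room temperature) gauges ATP-based viability of HCT-116 p53RE-bla cells after 16 h compound incubation at 37 C.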

Assay [10] addresses 5-hydroxytryptamine receptor 2A (Homo sapiens) (UniProt P28223). Put plainly: 5-hydroxytryptamine receptor 2A (HTR2A) small molecule antagonists, cell-based qHTS assay (AID 1963586). Note: nearly all actives have a fitted effect of over 45% in size. The gist of the method: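 CHO cells stably expressing human HTR2A were plated for 18 h at 37 C, then loaded with calcium dye for 1 h. Compounds were preincubated 5 min at room temperature before DOI (4 nM solution) was added. Kinetic fluorescence was read for 3 min.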

Assay [11] has the same target. The assay can be described thus: 5-hydroxytryptamine receptor 2A (HTR2A) small molecule agonists, cell-based qHTS assay (AID 1963587). Note: nearly all actives have a fitted effect of over 30% in size. The gist of the method: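 CHO cells stably expressing human HTR2A, plated 18 h, loaded with calcium dye 1 h at 37 C. Agonist mode: compounds added and intracellular calcium fluorescence recorded kinetically for 2 min at 1 sec intervals.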

Assay [12] deals with Muscarinic acetylcholine receptor M1 (Homo sapiens) (UniProt P11229). The assay can be described thus: Cholinergic receptor muscarinic 1 (CHRM1) small molecule antagonists, cell-based qHTS assay (AID 1963588). Note: nearly all actives have a fitted effect of over 40% in size. The gist of the method: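 Compounds were tested at 15 concentrations in three independent runs. Dye-loaded CHRM1-CHO cells were exposed 5 min at room temperature before stimulation by acetylcholine added at 50nM. Intracellular calcium was read kinetically on FDSS for 3 min.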

The target is the same in assay [13]. Put plainly: Cholinergic receptor muscarinic 1 (CHRM1) small molecule agonists, cell-based qHTS assay (AID 1963589). Note: nearly all actives have a fitted effect of over 35% in size. The gist of the method: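 qHTS, 15-point titration, 3 independent runs: compounds pin-transferred onto dye-loaded CHRM1-CHO cells (human M1), calcium fluorescence followed every second to detect agonism.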
Assay [14] in a line: cAMP Responsive Elements (CRE) small molecule agonists, cell-based qHTS assay (AID 1963590). The gist of the method: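 Quantitative HTS for CRE agonists: HEK 293T CRE-bla cells, overnight plating, 3 h compound incubation at 37 C/5% CO2, then 2 h room-temperature LiveBLAzer B/G FRET substrate loading.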
Assay [15] is described as follows: cAMP Responsive Elements (CRE) small molecule antagonists, cell-based qHTS assay (AID 1963591; active = well fitted inhibition curve with a large enough effect in the signal ratio in the repeat runs, not every such curve was filed as active; the % refers to the signal ratio). The gist of the method: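 Fluorescence intensity from cleaved LiveBLAzer B/G substrate (2 h, room temperature) quantified CRE-bla activity in HEK 293T cells exposed 3 h to compound with 0.25 uM final NKH477.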
In assay [16] the target is Beta-2 adrenergic receptor (Homo sapiens) (UniProt P07550). The assay can be described thus: Adrenergic beta2 receptor (ADRB2) small molecule antagonists, cell-based qHTS assay (AID 1963592). Note: nearly all actives have a fitted effect of over 50% in size. Note: potency is the fitted concentration of half-maximal effect. The gist of the method: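 Assay format: CHO-ADRB2 cells, 18-20hr seeding at 37C/5% CO2, then compound plus 1nM isoproterenol agonist mix for 0.5hr RT. Homogeneous time-resolved fluorescence cAMP detection after 1hr, expressed as 665/615 nm ratio.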

For assay [17], the target named is D(2) dopamine receptor (Homo sapiens) (UniProt P14416). Put plainly: Dopamine D2 receptor (DRD2) small molecule antagonists, cell-based qHTS assay (AID 1963595; active = well fitted inhibition curve with a large enough effect in the signal ratio in the repeat runs, with a control signal flat; the % refers to the signal ratio). The gist of the method:
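Readout: HTRF cAMP, cAMP-d2 competing with cellular cAMP for anti-cAMP cryptate, read after 1 h. Cells: DRD2-HEK293. Conditions: 0.1 mM Ro20-1724, 12 nM quinpirole, 200 nM NKH477, 30 min RT.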

The nature of assay [18]: p53 small molecule agonists, cell-based qHTS assay (AID 1963582; active = well fitted activation curve with a large enough effect in the signal ratio in the repeat runs, not every such curve was filed as active; the % refers to the signal ratio). The gist of the method: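 Beta-lactamase reporter cells (p53RE-bla) treated with compounds for 16 h at 37 C; FRET substrate, 2 h, room temperature; fluorescence intensity.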
For assay [19], the target named is Beta-2 adrenergic receptor (Homo sapiens) (UniProt P07550). The assay can be described thus: Adrenergic beta2 receptor (ADRB2) small molecule agonists, cell-based qHTS assay (AID 1963593).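 Note: CHO cells stably overexpressing human ADRB2.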 The gist of the method:
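CHO cells stably over-expressing ADRB2 were plated overnight at 37C, then dosed with compounds plus a stimulation mix containing 100uM IBMX and 25uM Ro-20-1724 for 0.5hr at room temperature. cAMP was measured by HTRF competition, 1hr.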

The target of assay [20] is D(2) dopamine receptor (Homo sapiens) (UniProt P14416). Put plainly: Dopamine D2 receptor (DRD2) small molecule agonists, cell-based qHTS assay (AID 1963594). Note: nearly all actives have a fitted effect of over 35% in size. The gist of the method:
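HEK293 cells stably expressing human DRD2, pre-treated with PDE inhibitor Ro20-1724 (0.1 mM final) and compound 10 min at room temperature, then stimulated with NKH477 (200nM […]) for 30 min. cAMP read by HTRF (665/620 nm).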

Where “and” joins values, the source holds several entries; their conditions need not be identical. Identical values can stand only once. Inconclusive results are not listed. Some structures have more than one record in an assay (separate samples or runs), and their calls can disagree. Calls of active or inactive are those of the source. Unless noted, calls come from the whole dose curve.

Chain of 5-hydroxytryptamine receptor 2A (Homo sapiens) (P28223 whole entry, looked up): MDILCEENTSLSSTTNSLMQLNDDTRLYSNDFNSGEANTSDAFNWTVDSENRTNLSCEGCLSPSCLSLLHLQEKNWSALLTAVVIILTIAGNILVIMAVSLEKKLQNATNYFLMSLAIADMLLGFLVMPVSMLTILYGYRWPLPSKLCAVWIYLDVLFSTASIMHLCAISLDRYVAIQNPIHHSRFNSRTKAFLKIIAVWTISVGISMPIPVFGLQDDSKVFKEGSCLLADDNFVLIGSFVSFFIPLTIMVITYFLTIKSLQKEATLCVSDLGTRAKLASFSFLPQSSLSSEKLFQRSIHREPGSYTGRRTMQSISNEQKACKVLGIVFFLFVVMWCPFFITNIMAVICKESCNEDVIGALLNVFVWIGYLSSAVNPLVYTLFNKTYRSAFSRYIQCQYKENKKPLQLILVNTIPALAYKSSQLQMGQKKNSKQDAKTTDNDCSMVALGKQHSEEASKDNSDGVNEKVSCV
Chain of Muscarinic acetylcholine receptor M1 (Homo sapiens) (P11229 whole entry, looked up): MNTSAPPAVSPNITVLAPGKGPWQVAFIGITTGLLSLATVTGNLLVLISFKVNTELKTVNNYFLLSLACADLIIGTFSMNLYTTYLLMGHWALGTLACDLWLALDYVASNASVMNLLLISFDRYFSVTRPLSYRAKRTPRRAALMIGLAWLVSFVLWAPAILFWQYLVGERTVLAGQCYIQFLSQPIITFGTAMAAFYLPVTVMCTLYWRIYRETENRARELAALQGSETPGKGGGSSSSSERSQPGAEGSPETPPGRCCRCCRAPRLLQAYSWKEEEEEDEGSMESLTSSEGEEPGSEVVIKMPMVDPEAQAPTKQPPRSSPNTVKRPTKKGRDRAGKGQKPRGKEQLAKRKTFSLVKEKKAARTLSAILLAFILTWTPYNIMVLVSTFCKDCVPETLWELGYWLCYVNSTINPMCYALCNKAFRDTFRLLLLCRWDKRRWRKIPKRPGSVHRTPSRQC
Chain of Gonadotropin-releasing hormone receptor (Homo sapiens) (P30968 whole entry, looked up): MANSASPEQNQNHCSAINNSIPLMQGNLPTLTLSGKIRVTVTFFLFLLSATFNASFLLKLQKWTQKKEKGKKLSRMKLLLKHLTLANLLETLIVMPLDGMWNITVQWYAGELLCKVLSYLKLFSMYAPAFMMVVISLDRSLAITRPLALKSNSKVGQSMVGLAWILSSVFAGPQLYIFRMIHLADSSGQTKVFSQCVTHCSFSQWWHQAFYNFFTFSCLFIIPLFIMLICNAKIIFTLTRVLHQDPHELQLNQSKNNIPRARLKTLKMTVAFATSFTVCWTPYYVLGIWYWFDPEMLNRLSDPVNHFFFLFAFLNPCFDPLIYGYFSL
Chain of Beta-2 adrenergic receptor (Homo sapiens) (P07550 whole entry, looked up): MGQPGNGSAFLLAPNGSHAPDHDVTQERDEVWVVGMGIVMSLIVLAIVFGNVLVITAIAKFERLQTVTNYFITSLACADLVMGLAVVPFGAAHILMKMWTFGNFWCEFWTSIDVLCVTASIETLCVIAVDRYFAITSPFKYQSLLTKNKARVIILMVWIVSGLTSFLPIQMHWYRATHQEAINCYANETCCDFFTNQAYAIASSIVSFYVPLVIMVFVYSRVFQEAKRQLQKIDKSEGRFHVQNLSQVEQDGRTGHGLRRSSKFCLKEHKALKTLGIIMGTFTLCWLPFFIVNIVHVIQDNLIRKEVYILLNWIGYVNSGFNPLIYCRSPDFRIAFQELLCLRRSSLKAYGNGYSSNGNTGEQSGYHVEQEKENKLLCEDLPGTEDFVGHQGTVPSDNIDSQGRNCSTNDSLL
Chain of D(2) dopamine receptor (Homo sapiens) (P14416 whole entry, looked up): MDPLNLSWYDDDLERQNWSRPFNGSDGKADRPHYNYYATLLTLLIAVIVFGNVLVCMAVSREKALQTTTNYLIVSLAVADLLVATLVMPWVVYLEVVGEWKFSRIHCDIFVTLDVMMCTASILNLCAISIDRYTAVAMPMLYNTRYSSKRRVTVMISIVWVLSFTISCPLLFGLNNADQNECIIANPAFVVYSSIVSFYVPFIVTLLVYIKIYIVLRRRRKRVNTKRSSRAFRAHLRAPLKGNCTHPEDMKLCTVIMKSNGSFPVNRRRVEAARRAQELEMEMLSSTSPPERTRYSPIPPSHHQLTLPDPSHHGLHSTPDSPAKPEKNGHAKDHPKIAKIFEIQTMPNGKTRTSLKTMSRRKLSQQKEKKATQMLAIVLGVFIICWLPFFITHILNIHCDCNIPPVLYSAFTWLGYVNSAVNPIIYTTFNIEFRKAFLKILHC

For the molecule `Cc1cc(N)no1`, the Potency result in assay [1], in [2], in [3], in [4], in assay [5] and in assay [6] was “inactive” in each case. The Potency entry in [7], in assay [8], in [9], in assay [10], in [11] and in assay [12] was “inactive” each time. Further, the Potency entry in assay [13], in [14], in assay [15], in assay [16] and in assay [17] was “inactive” in each case.
As to `CCC(C)(C)CC`, the Potency entry in [1], in [2], in assay [3], in assay [4], in [5] and in assay [7] was “inactive” throughout. Besides, the Potency result in [8], in assay [9], in assay [18], in assay [10], in assay [11] and in assay [12] was “inactive” in each case. Also, the Potency result in assay [13], in assay [14], in assay [15], in [16], in assay [19] and in [20] was “inactive” each time. Also, the Potency result in assay [17] is “inactive”.
For the molecule `NS(=O)(=O)c1ccc(N2CCCCS2(=O)=O)cc1`, the Potency entry in assay [1], in assay [2], in [4], in assay [5], in [6] and in assay [7] was “inactive” throughout. Further, the Potency result in [8], in assay [9], in [18], in [10], in assay [11] and in assay [12] was “inactive” in each case. Further, the Potency entry in assay [14], in assay [15], in assay [16], in assay [19], in [20] and in assay [17] was “inactive” each time.
On to `C=C(C)C(=O)NCCC[N+](C)(C)C`, for which the Potency entry in assay [1], in [2], in assay [4], in assay [5], in assay [6] and in assay [7] was “inactive” throughout. The Potency entry in [8], in assay [9], in [18], in [10], in [11] and in [13] was “inactive” each time. The Potency entry in assay [14], in [15], in [16], in assay [20] and in assay [17] was “inactive” throughout.
With `C1CCCCC1`, the Potency result in assay [1], in assay [2], in [3], in assay [5], in assay [6] and in assay [7] was “inactive” throughout. For the same molecule, the Potency entry in assay [8], in [9], in assay [18], in [10], in assay [11] and in assay [12] was “inactive” in each case. Moreover, the Potency result in assay [13], in assay [14], in assay [15], in assay [16] and in [20] was “inactive” throughout.
Regarding `OCCNCCO`, the Potency result in assay [1], in assay [2], in [3], in [4], in [7] and in assay [8] was “inactive” throughout. Besides, the Potency entry in assay [9], in assay [10], in [12], in [13], in assay [14] and in assay [15] was “inactive” throughout. The Potency result in assay [16] and in [20] was “inactive” throughout.
For `CCOC(=O)N1CCC(=C2c3ccc(Cl)cc3CCc3cccnc32)CC1`, the Potency in assay [1] was 68.6 µM (active) and 26.6 µM (active); in assay [16], 54.5 µM (active). Also, the Potency entry in assay [2], in assay [3], in assay [4], in assay [9], in assay [14] and in assay [15] was “inactive” throughout. In addition, the Potency result in assay [20] and in [17] was “inactive” each time.
Consider `Cc1c(C(=O)c2c[nH]n(C)c2=O)ccc(S(C)(=O)=O)c1C1=NOCC1`, for which the Potency result in [1], in assay [2], in [4], in assay [5], in assay [6] and in assay [7] was “inactive” throughout. The Potency result in assay [8], in [9], in assay [18], in assay [10], in assay [11] and in [12] was “inactive” in each case. Further, the Potency result in assay [14], in [15], in assay [16], in assay [20] and in [17] was “inactive” in each case.
For `CCc1ccccc1O`, the Potency result in [1], in assay [3], in [4], in assay [7], in assay [8] and in assay [9] was “inactive” in each case. In addition, the Potency result in [10], in assay [11], in assay [13], in assay [14], in [15] and in assay [16] was “inactive” each time. The Potency entry in [19], in assay [20] and in assay [17] was “inactive” throughout. Further, the Potency in [2] is 60.8 µM (active) and inactive.

Values taken from PubChem BioAssay (Tox21).
